Measurements reported in PubChem BioAssay (Tox21).
Unmarked numbers belong to inactive results. Inconclusive results are not listed. Calls of active or inactive are those of the source. Unless noted, calls follow the shape of the dose curve; as a rule, active = well fitted cell-killing curve with a large enough effect in the repeat runs; inconclusive = weak or mixed curves, or effect the other way; inactive = no such curve, though single readings can be large or run the other way.

Assay: qHTS assay to identify small molecule antagonists of the sonic hedgehog signaling (Shh) pathway - cell viability counter screen (AID 1259367); also: nearly all actives have a fitted effect of over 55% in size; also: potency is read from the fitted curve at half-maximal effect
Settings: NIH/3T3 Gli1-Luc viability, CellTiter-Fluor, 24 h; series mostly up to 92.4 µM; viability change, negative = cytotoxic: at the top concentration
Method in brief: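 NIH/3T3-derived Gli1-Luc reporter cells, 2,000/well, plated 4 hr before compound addition, then stimulated with conditioned medium for 24 hr at 37C. Viability measured in the same wells by CellTiter-Fluor fluorescence, reagent added at 23 hr for 1 hr.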
% is scaled to controls: 0 for no effect and ±100 for the full control effect.

Question: For CCOC=C(C(=O)OCC)C(=O)OCC, which “viability change, negative = cytotoxic” value is on record?
Answer: Its value is 1.86% (inactive).

Question: For O=C1CCC(=O)N1, which “viability change, negative = cytotoxic” value is on record?
Answer: The value was 5% (inactive).

Question: Which “viability change, negative = cytotoxic” value does the source give for CCc1cccc(C)c1N(C(=O)CS(=O)(=O)O)C(C)COC (stereo not given) here?
Answer: The value was -0.0793% (inactive).

Question: Which “viability change, negative = cytotoxic” value does the source give for O=[N+]([O-])c1ccc(CO)cc1 here?
Answer: The value was 4.07% (inactive).

Question: For CN[C@H]1CC[C@@H](c2ccc(Cl)c(Cl)c2)c2ccc(S(N)(=O)=O)cc21, which Potency is on record?
Answer: The Potency was 61.1 µM (active).

Question: Which viability change, negative = cytotoxic does the source give for C=CC(=O)OCCOC1C2CCC1C1CC=CC12 (stereo not given) here?
Answer: The viability change, negative = cytotoxic was 5.82% [at 19 µM].

Question: Which “viability change, negative = cytotoxic” value does the source give for Cc1ccc2sc3cccc(C)c3c2c1 here?
Answer: Its value is 1.67% (inactive).

Question: For Cc1cc(C)c(O)c(C(C)(C)C)c1, which “viability change, negative = cytotoxic” value is on record?
Answer: The value was -12.7% (inactive).

Question: For CCN(CC)c1ccc(C=O)cc1, which “viability change, negative = cytotoxic” value is on record?
Answer: The value was 1.98% (inactive).

Question: For O=C1CCCCCCCCCCCCCC1, which “viability change, negative = cytotoxic” value is on record?
Answer: Its value is -3.74% (inactive).

Question: For Cc1ccc(C=O)cc1, which “viability change, negative = cytotoxic” value is on record?
Answer: The value was -5.33% [at 42.5 µM] (inactive).

Question: Which “viability change, negative = cytotoxic” value does the source give for SC1CCCCC1 here?
Answer: Its value is 1.81% (inactive).

Question: Which “viability change, negative = cytotoxic” value does the source give for CC(C)C(=O)C(C)C here?
Answer: Its value is 4.18% (inactive).

Question: With CCc1cccc(CC)c1 as the molecule, how does the “viability change, negative = cytotoxic” value read?
Answer: Its value is 6.49% (inactive).

Question: With Clc1ccc2c(Cl)ccnc2c1 as the molecule, how does the “viability change, negative = cytotoxic” value read?
Answer: The value was 1.45% (inactive).

Question: With CCC1(C)C(=O)N(Cl)C(=O)N1Cl (stereo not given) as the molecule, how does the “viability change, negative = cytotoxic” value read?
Answer: The value was 0.518% (inactive).

Question: With CSc1ccc(O)cc1C as the molecule, how does the Potency read?
Answer: The Potency was 27.3 µM (active).

Question: With Nc1ccc(F)c([N+](=O)[O-])c1 as the molecule, how does the “viability change, negative = cytotoxic” value read?
Answer: The value was -0.06% (inactive).

Question: With O=c1[nH]cccc1O as the molecule, how does the “viability change, negative = cytotoxic” value read?
Answer: Its value is -0.731% (inactive).

Question: For C/C=C/C(=O)OCC(C)C, which “viability change, negative = cytotoxic” value is on record?
Answer: The value was -20.1% (inactive).

Question: For CCOC(=O)OC(=O)OCC, which “viability change, negative = cytotoxic” value is on record?
Answer: The value was 2.71% (inactive).

Question: For CCCCCCCCc1ccc(Nc2ccc(CCCCCCCC)cc2)cc1, which “viability change, negative = cytotoxic” value is on record?
Answer: Its value is -3.63% [at 42.5 µM] (inactive).

Question: For Cc1cccc2c1ccc1ccccc12, which “viability change, negative = cytotoxic” value is on record?
Answer: Its value is 0.671% (inactive).

Question: With C=C(C)C1CCC(C)CC1O (stereo not given) as the molecule, how does the “viability change, negative = cytotoxic” value read?
Answer: Its value is 10.4% (inactive).

Question: Which “viability change, negative = cytotoxic” value does the source give for C=C1CC[C@H]2O[C@]2(C)CC[C@@H]2[C@@H]1CC2(C)C here?
Answer: The value was 1.62% (inactive).

Question: For NC(=O)C1CO1 (stereo not given), which “viability change, negative = cytotoxic” value is on record?
Answer: Its value is 3.42% (inactive).

Question: Which “viability change, negative = cytotoxic” value does the source give for Cc1c[nH]c(=O)[nH]c1=O here?
Answer: The value was -0.901% (inactive).

Question: Which “viability change, negative = cytotoxic” value does the source give for NCc1ccco1 here?
Answer: The value was 2.15% (inactive).

Question: For CCc1c(C)cc(N)c(CC)c1N, which “viability change, negative = cytotoxic” value is on record?
Answer: The value was 2.58% (inactive).

Question: For O=C1OCc2ccccc21, which “viability change, negative = cytotoxic” value is on record?
Answer: The value was 5.78% (inactive).

Question: Which “viability change, negative = cytotoxic” value does the source give for Nc1c(Br)cc([N+](=O)[O-])cc1Br here?
Answer: Its value is -5.19% (inactive).

Question: For CC(C=O)c1ccccc1 (stereo not given), which “viability change, negative = cytotoxic” value is on record?
Answer: Its value is 0.997% (inactive).

Question: Which “viability change, negative = cytotoxic” value does the source give for CCOC(=O)[C@H](O)[C@@H](O)C(=O)OCC here?
Answer: The value was 1.42% (inactive).

Question: With CSc1nnc(C(C)(C)C)c(=O)[nH]1 as the molecule, how does the “viability change, negative = cytotoxic” value read?
Answer: The value was 0.372% (inactive).

Question: Which “viability change, negative = cytotoxic” value does the source give for CCc1cccc(C)c1N(C(=O)C(=O)O)C(C)COC (stereo not given) here?
Answer: The value was -1.19% (inactive).

Question: With Cc1ccc2n[nH]nc2c1 as the molecule, how does the “viability change, negative = cytotoxic” value read?
Answer: Its value is -0.592% (inactive).

Question: Which “viability change, negative = cytotoxic” value does the source give for CCCC(C)C=O (stereo not given) here?
Answer: The value was -0.674% (inactive).

Question: For C/C(=C\c1ccc(C(=O)O)cc1)c1ccc2c(c1)C(C)(C)CCC2(C)C, which “viability change, negative = cytotoxic” value is on record?
Answer: The value was -11.3% [at 42.5 µM] (inactive).

Question: Which “viability change, negative = cytotoxic” value does the source give for O=C(NCc1ncc(C(F)(F)F)cc1Cl)c1c(Cl)cccc1Cl here?
Answer: The value was 2.77% (inactive).

Question: Which “viability change, negative = cytotoxic” value does the source give for C=CC(C)(C)O here?
Answer: Its value is 0.482% (inactive).

Assay: qHTS assay to identify small molecule agonists of the sonic hedgehog signaling (Shh) pathway (AID 1259368; calls by dose curve;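 also: NIH/3T3-derived 3T3Gli1-Luc cells carrying a stable Gli1-driven firefly luciferase reporter; nearly all actives have a fitted effect of over 15% in size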)
Settings: NIH/3T3 Gli1-Luc reporter, luciferase, 24 h; series mostly up to 92.4 µM; activity change: at the top concentration
Method in brief: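 3T3Gli1-Luc (NIH/3T3 clone, stable Gli1-Luc); 4 hr pre-incubation, then cpd in DMSO 24 hr, 37 C/5% CO2; luciferase reagent 30 min RT; luminescence.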

Question: Which “activity change” value does the source give for CCOC=C(C(=O)OCC)C(=O)OCC here?
Answer: Its value is -1.23% (inactive).

Question: With O=C1CCC(=O)N1 as the molecule, how does the “activity change” value read?
Answer: Its value is -0.215% (inactive).

Question: Which “activity change” value does the source give for CCc1cccc(C)c1N(C(=O)CS(=O)(=O)O)C(C)COC (stereo not given) here?
Answer: Its value is -0.862% (inactive).

Question: With O=[N+]([O-])c1ccc(CO)cc1 as the molecule, how does the “activity change” value read?
Answer: The value was -1.43% (inactive).

Question: For CN[C@H]1CC[C@@H](c2ccc(Cl)c(Cl)c2)c2ccc(S(N)(=O)=O)cc21, which “activity change” value is on record?
Answer: Its value is -14.5% (inactive).

Question: For C=CC(=O)OCCOC1C2CCC1C1CC=CC12 (stereo not given), which activity change is on record?
Answer: Its activity change is -1.29% [at 18.9 µM, active compounds read high].

Question: For Cc1ccc2sc3cccc(C)c3c2c1, which “activity change” value is on record?
Answer: The value was -0.415% (inactive).

Question: Which “activity change” value does the source give for Cc1cc(C)c(O)c(C(C)(C)C)c1 here?
Answer: The value was 0.0808% (inactive).

Question: For CCN(CC)c1ccc(C=O)cc1, which “activity change” value is on record?
Answer: The value was -1.74% (inactive).

Question: Which “activity change” value does the source give for O=C1CCCCCCCCCCCCCC1 here?
Answer: Its value is 1.52% (inactive).

Question: With Cc1ccc(C=O)cc1 as the molecule, how does the “activity change” value read?
Answer: The value was 1.14% [at 42.5 µM, active compounds read high] (inactive).

Question: For SC1CCCCC1, which “activity change” value is on record?
Answer: Its value is -1.1% (inactive).

Question: Which “activity change” value does the source give for CC(C)C(=O)C(C)C here?
Answer: The value was -0.221% (inactive).

Question: With CCc1cccc(CC)c1 as the molecule, how does the “activity change” value read?
Answer: The value was -1.33% (inactive).

Question: With Clc1ccc2c(Cl)ccnc2c1 as the molecule, how does the “activity change” value read?
Answer: The value was -1.72% (inactive).

Question: With CCC1(C)C(=O)N(Cl)C(=O)N1Cl (stereo not given) as the molecule, how does the “activity change” value read?
Answer: The value was -1.34% (inactive).

Question: With CSc1ccc(O)cc1C as the molecule, how does the “activity change” value read?
Answer: Its value is -9.98% (inactive).

Question: For Nc1ccc(F)c([N+](=O)[O-])c1, which “activity change” value is on record?
Answer: Its value is -1.39% (inactive).

Question: For O=c1[nH]cccc1O, which “activity change” value is on record?
Answer: Its value is -1.8% (inactive).

Question: With C/C=C/C(=O)OCC(C)C as the molecule, how does the “activity change” value read?
Answer: Its value is 1.18% (inactive).
